# Key:
# Test in all cases: PBM binding z-score (relative to random genomic background probes); higher = stronger binding; sequences stand for … in GC…GCGATTGACAGCGTAGAATGAAGG
# [1] = test system: RARb homodimer (NR concentration 270 nM)
# Summary of the method: (§1)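 Custom Agilent 4×180K protein-binding microarrays carried double-stranded probes. Their 34-nt variable regions held direct-repeat seeds, single-nucleotide variants, half-site ablations and random human genomic background sequences. Arrays were incubated 1 h with ligand-free nuclear receptor dimers in PBS pH 7.4, 2% milk, 0.02% Triton X-100, 1 mM DTT, 0.2 mg/mL BSA and 0.4 mg/ml salmon testes DNA. Antibodies against each partner (one per run) detected binding, and scanned fluorescence was regression-normalized. Binding z-scores use random background probes as reference.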
# [2] = test system: RARg:RXRa (NR concentration 270 nM, RXRa partner concentration 90 nM)
# Summary of the method: as §1
# [3] = test system: RARg homodimer (NR concentration 270 nM)
# Summary of the method: as §1
# [4] = test system: RXRa DBDmut IVT, anti-RXR (DBD mutation: RXRa K156A/R161A, NR concentration 90 nM)
# Summary of the method: as §1
# [5] = test system: RXRa homodimer (NR concentration 180 nM)
# Summary of the method: as §1
# [6] = test system: THRa:RXRa (NR concentration 90 nM, RXRa partner concentration 90 nM)
# Summary of the method: as §1
# [7] = test system: THRa homodimer (NR concentration 90 nM)
# Summary of the method: as §1
# [8] = test system: VDR:RXRa (NR concentration 270 nM, RXRa partner concentration 90 nM)
# Summary of the method: as §1
# [9] = test system: VDR homodimer (NR concentration 270 nM)
# Summary of the method: as §1
Sequence,PBM binding z-score [1],PBM binding z-score [2],PBM binding z-score [3],PBM binding z-score [4],PBM binding z-score [5],PBM binding z-score [6],PBM binding z-score [7],PBM binding z-score [8],PBM binding z-score [9]
TCTTGTAGATCAAAGGTTATGAAAGCCGAAGCCT,1.25,1.65,0.684,0.966,3.08,1.46,-0.27,1.25,0.204
TCGAGTCGGTTAGGGGCATTCAGAATGGCGTCGA,0.345,-0.19,-0.321,0.196,0.0404,1.38,-0.39,0.541,1.12
TCATATAGGTAGAGGTGAAAGTCGAACGATATGA,1.04,1.18,1.11,0.392,1.77,1.41,-0.0362,0.794,0.0889
AGTATGAGGTTAAGATCAGGGAAACAGAATACAT,1.09,2.13,1.66,0.674,2.42,2.63,0.96,1.18,0.755
AGTCAAAGTCCACTAGGTAACGTAAGATTCAGCT,0.615,0.39,0.85,0.801,-0.0426,0.284,0.284,-0.0687,-0.159
CCGACTGGAGCAAGGTTACCATAACGCACAGCCA,1.15,0.461,0.534,0.587,0.971,1.16,0.379,0.139,0.142
TCTCGGCGGACACGAAGGTCAGAGCTTTCCAGAG,2.83,2.03,2.17,0.141,1.28,1.16,-0.151,0.658,0.187
GGAACGAGGGCCAGTTGATAGCAGAGTTTGATGG,0.014,-0.18,0.0481,-0.0614,0.143,-0.74,-0.812,-0.702,-0.327
CCTACTGGGCCATTCAGATGTCATTGATCATATG,0.108,0.278,0.389,0.148,-0.34,-0.291,-0.95,-0.54,-0.52
ATACCAAGGTGATCGTGAGGTCGTTGTTACTAAC,1.7,1.78,0.637,0.951,1.21,3.27,2.64,3.18,3.22
TCATATAGGTAAAGGCGAAAGTCGAACGATATGA,-0.012,0.425,0.439,0.563,0.727,-0.186,-0.507,0.324,-0.251
TCTGCTAGGTCAACGCTGGTCAGCTAATCTGCTA,3.46,4.21,5.26,0.991,2.33,3.52,0.43,1.36,-0.576
AGTCAAAGTTCAATAGGTAACGTAAGATTCAGCT,3.98,5.19,5.37,4.02,3.85,1.72,0.00177,3.71,3.4
TGTTGTAGATCAGCAGGTTAAGAAAGCTGGCCAA,-0.378,-0.266,-0.294,-1.38,-0.118,-0.32,-1.04,-0.372,-0.583
TCTTGTATATCAGCAGGTTAAGAAAGCTGGCCAA,0.756,0.511,0.266,1.05,0.75,0.759,0.0914,0.851,0.143
CGTACAAGGTCATAGGAGGTCAGTGAAGACAGAT,5.45,6.72,7.17,4.16,6.75,5.49,3.23,6.79,4.19
CCTGCTAGGTCATGGTCAACTAATCTACAGTATG,3.37,4.23,5.18,1.75,2.88,3.26,1.41,2,0.335
TTCCCAAGGTGAAAGGTCGTTGATGCACGCCTTG,3.14,4.25,2.13,0.532,5.91,3.6,1.4,3.35,1.52
